Screening data as filed in PubChem.
An excerpt weighted towards active compounds, which were near 21% of everything screened.
DRD3 agonist = qHTS of D3 Dopamine Receptor Agonist: qHTS; D3R DiscoveRx beta-arrestin cells, luminescence, 90 min; max activation, %; actives 0.58% (n = 410,000); D(3) dopamine receptor (Homo sapiens), P35462; in the data active = max activation above about 30%
Target sequence (P35462 whole entry, looked up): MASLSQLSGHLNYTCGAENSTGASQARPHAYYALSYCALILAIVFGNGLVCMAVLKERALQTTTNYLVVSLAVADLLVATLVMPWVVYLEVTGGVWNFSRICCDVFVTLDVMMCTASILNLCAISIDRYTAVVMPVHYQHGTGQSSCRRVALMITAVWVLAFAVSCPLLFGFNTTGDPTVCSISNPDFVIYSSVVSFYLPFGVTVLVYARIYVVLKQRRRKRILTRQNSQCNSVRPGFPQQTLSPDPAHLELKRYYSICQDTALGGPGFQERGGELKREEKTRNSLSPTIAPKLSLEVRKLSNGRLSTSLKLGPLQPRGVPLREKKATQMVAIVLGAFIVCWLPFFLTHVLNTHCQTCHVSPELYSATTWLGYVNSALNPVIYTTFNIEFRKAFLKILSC
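Agonist-mode cell screen: cells plated at 1500/well and incubated overnight at 37 °C, then exposed to library compounds for 90 min at 37 °C. Detection reagent was added for 30–60 min at room temperature, and luminescence was read.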
ClpP mod = qHTS Assay for Activators of ClpP; purified B. subtilis ClpP, FRET peptide cleavage, 20 min; actives 1.9% (n = 340,000); AID 651965, 2013; Potency, µM (top dose mostly 57.5 µM); ATP-dependent Clp protease proteolytic subunit (Bacillus subtilis (strain 168)), P80244; active = well fitted falling curve with a large enough effect; inconclusive = small, poorly fitted or top-dose-only effect; inactive = no such curve, though single readings can be large or run the other way; note: the source files actives as falling curves though it sought activators and does not explain the sign; nearly all actives have a fitted effect of over 65% in size
Target sequence (P80244 whole entry, looked up): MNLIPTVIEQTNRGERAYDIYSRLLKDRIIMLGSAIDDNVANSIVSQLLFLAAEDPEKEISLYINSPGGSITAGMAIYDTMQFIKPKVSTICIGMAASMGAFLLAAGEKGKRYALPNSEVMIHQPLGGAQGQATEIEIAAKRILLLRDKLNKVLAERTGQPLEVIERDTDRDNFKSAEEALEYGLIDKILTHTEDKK
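FRET quenching reversal measured ClpP activation: 10 microg/mL B. subtilis ClpP at pH 8 with the FRET-FV decapeptide, read at 430 nm after 320 nm excitation. The 20-min minus 0-min signal was scaled between DMSO/no-enzyme wells and ADEP (5.8 microM final).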
TDP1 cell CPT = qHTS for Inhibitors of human tyrosyl-DNA phosphodiesterase 1 (TDP1): qHTS in cells in presence of CPT; AID 686979, 2013; chicken DT40 Tdp1-/-;hTDP1 cells + 20 nM CPT, ATP luminescence, 48 h; actives 12% (n = 420,000); Potency, µM (titrated, usually from 46.2 µM), actives largely listed as inhibitors; note: nearly all actives have a fitted effect of over 55% in size
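Chicken DT40 Tdp1-/- cells stably complemented with human TDP1 were seeded at 400 cells/well in medium containing 20 nM camptothecin, exposed to pin-transferred compounds, and grown at 37 °C for at least 48 hr. Viability was read as ATP luminescence.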
DT40 TDP1 no CPT = qHTS for Inhibitors of human tyrosyl-DNA phosphodiesterase 1 (TDP1): qHTS in cells in absence of CPT; DT40 Tdp1-/- hTDP1 cells, no CPT, ATP luminescence, 48 h; Potency, µM (titrated, usually from 46.2 µM), actives largely listed as inhibitors; actives 15% (n = 420,000); note: nearly all actives have a fitted effect of over 55% in size
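Readout: luminescence from CellTiter-Glo after 30 min in the dark at RT. Cells: DT40 Tdp1-/- with stable hTDP1, 400/well. Exposure: compounds alone, ≥48 hr, 37 °C.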
IL1B secr inh = qHTS for Inhibitors of Inflammasome Signaling: IL-1-beta AlphaLISA Primary Screen | THP-1 LPS/ATP IL-1B secretion, AlphaLISA, 16 h; stronger effect = lower value | activity change, % at 57.5 µM | actives 4.7% (n = 360,000) | AID 743279, 2014; in the data active = activity change below about -50%; inconclusive = mostly about -30% to -49%
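Secreted IL-1B measured by AlphaLISA bead assay after 16 h compound exposure of THP-1 cells; compounds (final up to 57.5 uM) added 1 h before LPS (250 ng/mL) and ATP (1.25 mM) stimulation; lower signal means less secretion.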
D3 antag = qHTS of D3 Dopamine Receptor Antagonist: qHTS; D(3) dopamine receptor (Homo sapiens), P35462; D3R cells, DiscoveRx beta-arrestin luminescence, antagonist mode; stronger effect = lower value; max response, negative = inhibition, %; actives 2.5% (n = 360,000); AID 652054, 2013; in the data active = max response below about -50%; inconclusive = no clear call, values can overlap the other calls
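Cells expressing the human receptor were seeded at 1500 cells/well, incubated overnight at 37 degrees C in 5% CO2, then exposed to library compounds with dopamine controls for 90 minutes at 37 degrees C before luminescent detection.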
Of the large screens only hits and unclear results are named; the others gave an inactive call. Unless noted, calls come from the whole dose curve; as a rule, active = well fitted inhibition curve with a large enough effect; inconclusive = small, poorly fitted or top-dose-only effect; inactive = flat fitted curve, though single readings scatter.

COC(=O)c1ccccc1COc1cccn2c(N(C)Cc3cccs3)c(C)nc12	TDP1 cell CPT inconclusive, DT40 TDP1 no CPT inconclusive, IL1B secr inh -78.2
CCN(CC)CC#CCOC(=O)C(O)(c1ccccc1)C1CCCCC1 (configuration not stated)	TDP1 cell CPT 21µM, DT40 TDP1 no CPT 8.2µM, D3 antag inconclusive (no result: DRD3 agonist)
CCOC(=O)c1c(NC(=O)CN2C(=O)NC3(CCC(C)CC3)C2=O)sc(C)c1-c1ccc(C)cc1 (configuration not stated)	TDP1 cell CPT 21µM, DT40 TDP1 no CPT 18µM
CCOc1ccc(OCCOC(=O)C2CCN(S(=O)(=O)c3ccc(C)c(C)c3)CC2)cc1	none
CCCN1CCC(NC(=O)Cc2ccc(C)cc2)CC1	none (no result: ClpP mod)
CC(Cl)C(=O)Nc1ccccc1C#N (configuration not stated)	none
Cc1nc(-c2ccc(C(=O)Nc3cccc(Br)c3)cc2)cs1	TDP1 cell CPT inconclusive, DT40 TDP1 no CPT 21µM
CN(C)S(=O)(=O)c1ccc2c(c1)C(=NNC(N)=O)c1cc(S(=O)(=O)N(C)C)ccc1-2	TDP1 cell CPT 16µM, DT40 TDP1 no CPT inconclusive
Cn1c(=O)c2c(ncn2CC(COCc2ccc(Cl)cc2)OCc2ccc(Cl)cc2)n(C)c1=O (configuration not stated)	TDP1 cell CPT 23.1µM, DT40 TDP1 no CPT 14.6µM
Cc1ccc(C(=O)Cn2c(=N)n(CCN3CCOCC3)c3ccccc32)cc1	TDP1 cell CPT inconclusive, DT40 TDP1 no CPT inconclusive
COc1ccc(NC(=O)c2ccc3c(=O)n4nc(Nc5cccc(Cl)c5C)sc4nc3c2)cc1	TDP1 cell CPT 2.9µM, DT40 TDP1 no CPT 3.3µM (no result: IL1B secr inh, D3 antag)
CCOC(=O)c1c(-c2ccc(Cl)cc2)c(C#N)c(=O)n(N)c1N	ClpP mod inconclusive, TDP1 cell CPT inconclusive, DT40 TDP1 no CPT 0.52µM
COC(=O)Cc1ccc(NC(=S)N2CCN(c3cccc(O)c3)CC2)cc1	DRD3 agonist 32, TDP1 cell CPT 16µM, DT40 TDP1 no CPT 13µM, IL1B secr inh inconclusive
Cn1nnnc1SCC(=O)Nc1nc(-c2ccc(F)c(F)c2)cs1	TDP1 cell CPT inconclusive, DT40 TDP1 no CPT inconclusive
COc1ccc(C(CNC(=O)c2ccco2)N2CCCCC2)cc1 (configuration not stated)	none (no result: ClpP mod)
CN(CCc1ccccc1)C(=O)c1cccc(NC(=O)Cc2cccc(NC(=O)C3CCN(C(=O)C4CCC4)CC3)c2)c1	TDP1 cell CPT inconclusive, DT40 TDP1 no CPT 15µM
CCC(CC)c1nnc(NC(=O)c2cccc(S(=O)(=O)N3CCOCC3)c2)s1	TDP1 cell CPT inconclusive
O=C(c1cc(-c2ccccc2)nc2ccccc12)N1CCCC1	none (no result: ClpP mod)
Cc1ncoc1C(=O)NCc1nc(-c2cccc(NC(=O)c3ccccn3)c2)oc1C	DT40 TDP1 no CPT inconclusive (no result: DRD3 agonist, ClpP mod, IL1B secr inh, D3 antag)
Cn1c(CN2CCN(c3cccc(Cl)c3)CC2)nc2ccccc21	TDP1 cell CPT inconclusive, DT40 TDP1 no CPT inconclusive, D3 antag inconclusive
CCOc1ccc(C2C(C(=O)OC)=C(C)NC3=C2C(=O)c2ccccc23)cc1OC (configuration not stated)	TDP1 cell CPT 18.4µM, DT40 TDP1 no CPT 20.6µM (no result: IL1B secr inh, D3 antag)
CCOc1ccc(C(=O)Nc2ccc(N3CCN(C(C)=O)CC3)cc2)cc1[N+](=O)[O-]	TDP1 cell CPT inconclusive, DT40 TDP1 no CPT inconclusive
CCCn1c(N2CCN(CC(=O)c3c(C)n(C)c4ccccc34)CC2)nc2c1c(=O)[nH]c(=O)n2C	TDP1 cell CPT inconclusive, DT40 TDP1 no CPT 18µM, IL1B secr inh -69
Cc1ccc(S(=O)(=O)NCCC(=O)Nc2ccc(S(=O)(=O)NC(C)C)cc2)cc1	none
CSc1ccc(CN(C)CCc2ccccn2)cc1	DT40 TDP1 no CPT inconclusive
Cc1cccc(-n2nc([N+](=O)[O-])c(=NCc3cccnc3)n2O)c1	TDP1 cell CPT 12µM, DT40 TDP1 no CPT inconclusive
CC(C)CN(C(=O)COC(=O)c1cc2ccccc2cc1O)c1c(N)n(Cc2ccccc2)c(=O)[nH]c1=O	TDP1 cell CPT inconclusive, DT40 TDP1 no CPT inconclusive, IL1B secr inh -54 (no result: ClpP mod)
Cc1ccccc1Cc1c(C)nc2c(C(=O)N3CCN(Cc4ccc5c(c4)OCO5)CC3)cnn2c1C	ClpP mod 32µM, TDP1 cell CPT inconclusive, DT40 TDP1 no CPT 18µM, IL1B secr inh inconclusive, D3 antag -60
CCOc1ccccc1Nc1cc(C)nc2ccc(C)cc12	TDP1 cell CPT inconclusive, DT40 TDP1 no CPT 21µM, IL1B secr inh -96
COc1cccc(CN2CCC2(C)C(=O)Nc2cccc(NS(C)(=O)=O)c2)c1OC (configuration not stated)	TDP1 cell CPT 18µM, DT40 TDP1 no CPT 23µM
C/C(=N\NC(=O)c1cc(-c2cccc(OC(C)C)c2)nc2ccccc12)c1cccnc1	TDP1 cell CPT 10µM, DT40 TDP1 no CPT inconclusive
COc1ccc(C(=O)N2CCC[C@@]3(CCN(C(=O)Nc4ccccc4)C3)C2)cc1	DT40 TDP1 no CPT inconclusive (no result: DRD3 agonist, ClpP mod, IL1B secr inh, D3 antag)
C#CCOCCOCCOCCNc1nc(N2CCN(C(=O)[C@H](CCCN=C(N)N)n3cc(C(N)[C@@H](C)CC)nn3)CC2)nc(N2CCN(C(=O)[C@H](CCC(=O)O)n3cc([C@@H](N)CO)nn3)CC2)n1 (some centres not stated)	none
COc1ccccc1-c1ccnc(-n2ncc(C(=O)NCCc3ccccn3)c2C)n1	DT40 TDP1 no CPT inconclusive (no result: DRD3 agonist, ClpP mod, IL1B secr inh, D3 antag)
CCSc1ncc(Cl)c(C(=O)Nc2ccc(S(=O)(=O)N3CCC(C)CC3)cc2)n1	TDP1 cell CPT 14.6µM, DT40 TDP1 no CPT 5.8µM (no result: IL1B secr inh, D3 antag)
Cc1ccc(NC(=O)Cc2n[nH]c(=O)c3ccccc23)cc1S(=O)(=O)N1CCCCCC1	TDP1 cell CPT inconclusive, DT40 TDP1 no CPT 16µM
CCCCNC(=O)C(NC(=O)Cc1cc(C(F)(F)F)cc(C(F)(F)F)c1)C(=O)c1ccccc1 (configuration not stated)	TDP1 cell CPT 29µM, DT40 TDP1 no CPT inconclusive
CCOC(=O)N1CCC(NC(=O)Cc2ccccc2)CC1	none
COc1ccc(N2CCN(CC(O)COc3ccc4c(c3)CCC4)CC2)cc1 (configuration not stated)	TDP1 cell CPT 18µM, DT40 TDP1 no CPT 23µM, IL1B secr inh inconclusive, D3 antag -79
C#C[C@]1(O)CC[C@H]2[C@H]3CCC4=Cc5oncc5C[C@]4(C)[C@@H]3CC[C@]21C	DT40 TDP1 no CPT inconclusive (no result: DRD3 agonist, ClpP mod, IL1B secr inh, D3 antag)
CCCc1nc2ccc(C)cn2c1Cc1ccccc1C(F)(F)F	TDP1 cell CPT inconclusive, DT40 TDP1 no CPT inconclusive
Cc1cc(C)c2c(n1)SCC(=O)N2CC(=O)Nc1cc(F)ccc1F	none
